Screens: PubChem, National Center for Advancing Translational Sciences (NCATS)
Shown are actives, neighbours in structure and some others; about 21% of the full set was active somewhere.
NS1 function inh – inhibitors of influenza NS1 protein function. Potency, µM (titrated, usually from 46.1 µM), for inactives: at the highest dose activity, positive = more growth. 270,000 compounds, 0.4% hits. AID 2326; also: potency is read from the fitted curve at half-maximal effect; actives are rising curves; nearly all actives have a fitted effect of over 50% in size
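In this qHTS, NS1 from influenza A is expressed in budding yeast, where it slows growth. Cells are switched from glucose to 2% galactose medium (pH 6.0, -URA), treated with compound, and growth recovery is read at OD600.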
SARS PLpro yeast – SARS-CoV PLP inhibition in yeast; S. cerevisiae expressing SARS-CoV PLpro, growth rescue; 330,000 compounds, 0.19% hits; Potency, µM (top dose mostly 32.9 µM), without a hit: at the top dose activity, positive = growth rescue, most hits filed as activators; AID 485353; also: potency is read from the fitted curve at half-maximal effect; 0% is about no effect; nearly all actives have a fitted effect of over 55% in size
Pf growth 48h – inhibits P. falciparum growth in the first generation, 48 h; P. falciparum luciferase growth in erythrocytes, 48 h; Potency, µM (top dose mostly 28.7 µM), for inactives: at the top dose activity change, negative = inhibition, usual class: inhibitors; 310,000 compounds, 5.9% hits; AID 504832; active = well fitted inhibition curve with a large enough effect; inconclusive = small, poorly fitted or top-dose-only effect, or another doubt; inactive = no such curve, though single readings can be large or run the other way; also: potency is read from the fitted curve at half-maximal effect; % is scaled to controls: 0 for no effect and ±100 for the full control effect
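Parasite viability was followed by luminescence of a genomically integrated firefly luciferase. Cultures held 0.1% parasitemia at 2% hematocrit (final), incubated under 5% CO2 at 37 C.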
Cycloheximide cs – affects cycloheximide protein synthesis inhibition readout, counter-screen. max response, %. cell reporter, cycloheximide protein synthesis inhibition counterscreen. 300,000 compounds, 12% hits; in the data active = max response mostly above about 13%, no sharp cut-off; inactive = mostly below about 14%; also: read at 38.3 µM for the half of the compounds with a filed dose; 0% is about no effect
Pf growth 96h – inhibits malaria parasite growth, 96 h; 320,000 compounds, 6.9% hits; P. falciparum luciferase reporter growth, 96 h; Potency, µM (titrated, usually from 28.7 µM), for the others: at the highest dose activity change, negative = inhibition, hits mostly inhibitors; AID 504834; active = well fitted inhibition curve with a large enough effect; inconclusive = small, poorly fitted or top-dose-only effect, or another doubt; inactive = no such curve, though single readings can be large or run the other way; also: potency is read from the fitted curve at half-maximal effect; % is scaled to controls: 0 for no effect and ±100 for the full control effect
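Two-generation exposure (96 h) targets delayed-death phenotype. Reporter parasites carrying integrated firefly luciferase, in red cells at 2% hematocrit and 0.05% parasitemia final, kept at 37 C, 5% CO2; luminescence loss indicates inhibition.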
Shiga toxin inh – blocks Shiga toxin action in Vero cells. AID 2315. 290,000 compounds, 9.2% hits. Vero cells, Shiga toxin protein synthesis inhibition reporter. inhibition, % at 38.7 µM; in the data active = inhibition mostly above about 28%, no sharp cut-off; inactive = mostly below about 43%; also: 0% is about no effect
An asterisk follows results filed as active; i = inactive; ? = inconclusive; / = no result given; [ ] = another dose, or the depositor's remark. Unless noted, calls follow the shape of the full dose curve.

SMILES	NS1 function inh	SARS PLpro yeast	Pf growth 48h	Cycloheximide cs	Pf growth 96h	Shiga toxin inh
Cc1cc([N+](=O)[O-])nn1CC(=O)NC1CCCCC1	-6%	-1%	15%	-1	?	-4
Nc1cc(OC(=O)c2c(F)cccc2Cl)nn1S(=O)(=O)c1ccccc1	-3%	4%	23%	-1	10µM*	-7
Cc1cc(NC(=O)c2ccc3c(c2)OCO3)ccc1NC(=O)c1ccccc1	5%	-1%	45%	15	-8%	39
Cc1cccc(NC(=S)N(C)Cc2cn(C)c3ccccc23)c1	-4%	-35%	-21%	-3	30%	-2
CC(NC(=O)C12CC3CC(C)(CC(C)(C3)C1)C2)c1ccncc1 (stereo not drawn)	-12%	1%	23%	-3	?	-18
CCc1cc(C(=O)NNC(=O)CCN2CCN(c3ccccc3)CC2)sc1C	5%	26%	5%	-1	29%	-11
C(=N\n1cnnc1)/c1cn(-c2cccs2)nc1-c1ccccc1	-14%	-1%	33%	37*	-8%	66*
CC1(C)CC(=O)C2=C(C1)OC(N)=C(C#N)C2c1cn(-c2ccccc2)nc1-c1ccc(F)cc1 (stereo not drawn)	3%	0%	50%	0	?	10
Cc1nc2ncnn2c(N2CCN(C(c3ccccc3)c3ccccc3)CC2)c1C	-134%	/	?	-2	0.37µM*	11
Nc1ccc2nc(SCc3ccccc3F)sc2c1	2%	-11%	224%	71*	234%	87*
COc1cc([C@H]2OC[C@H]3[C@@H]2CO[C@H]3c2ccc(O)c(OC)c2)ccc1O	/	1%	/	/	/	/
CCCCCC(=O)Nc1cccc(C2=NOC3(C2)C[C@H](C(N)=O)N(C(=O)c2ccccc2C(=O)c2ccccc2)C3)c1 (stereo partly drawn)	-4%	-5%	9.3µM*	-2	?	2
CC(C)(C)c1ccc(C(=O)Nc2ccc(C(=O)N3CCCC3)cc2)cc1	-12%	?	?	4	-20%	19
Cc1ccc(NC(=O)C2CCN(S(=O)(=O)c3ccc(N4CCCC4=O)cc3)CC2)cc1Cl	-22%	13%	?	-3	5.9µM*	-1
Cc1ccc2c(c1)C1CN(C)CCC1N2Sc1ccccc1[N+](=O)[O-] (stereo not drawn)	11%	-2%	?	-7	10µM*	-9
O=C(/C(C=Nc1cccc(C(F)(F)F)c1)=C(/O)c1ccco1)C(F)(F)F	6%	0%	53%	93*	20%	126*
COc1ccc(C(=O)C(Cc2ccccc2)N(C)C)cc1 (stereo not drawn)	0%	2%	?	31*	1.3µM*	42*
Oc1c(Cl)cc(Cl)cc1/C=N/Nc1ncc(Br)cn1	/	-2%	0.093µM*	6	15µM*	-3
CCCCNC(=O)NS(=O)(=O)c1ccc(N)cc1	/	/	11%	5	10%	-8
CCOC(=O)C1CCCN(S(=O)(=O)c2c(C(=O)N3CCCCC3)c(C)n(C)c2C)C1 (stereo not drawn)	-3%	3%	12%	-2	23%	-9
CN1CCN(c2ccccc2NC(=O)c2ccc(-c3ccc(Cl)c(Cl)c3)o2)CC1	12%	-3%	1%	12	7%	-13
NNC(=O)c1ccc(COc2ccc3c(c2)CCC3)cc1	27%	-49%	31%	16	3%	11
O=C(C1=C(O)C(=O)N(CC2CCCO2)C1c1ccccc1F)c1ccco1 (stereo not drawn)	5%	-1%	16%	-5	210%	4
Cc1nc(-c2ccccc2)sc1-c1nc(-c2ccncc2)ncc1S(=O)(=O)c1ccccc1	9%	5%	?	13	1.7µM*	-11
CN(C)c1cc[n+](CC(=O)c2ccc(Br)cc2)cc1	/	0%	?	-1	?	31
SMILES	NS1 function inh	SARS PLpro yeast	Pf growth 48h	Cycloheximide cs	Pf growth 96h	Shiga toxin inh
O=C(Nc1ccc(N2CCCC2)cc1)c1cc2ccccc2o1	24%	1%	?	47*	?	65*
c1ccc(CO/N=C(\c2ccc(C3CC3)nc2)C2CC2)cc1	-37%	-2%	0%	2	?	22
O=C(CC1Sc2ccccc2NC1=O)OCC(=O)N1CCc2ccccc21 (stereo not drawn)	8%	1%	-9%	32*	?	92*
CCOC(=O)Cc1csc(N/N=C\c2ccc(N(C)C)cc2)n1	7%	12%	7.4µM*	24*	9.3µM*	64*
Cc1ccc(NC(=O)CN(C)c2ccc(S(=O)(=O)N3CCN(C)CC3)cn2)cc1	-5%	9%	?	-3	-34%	-15
CCCc1cc(C(=O)Nc2cc(C)nn2-c2ccccc2)no1	-12%	-2%	/	-2	123%	3
CN1C(C(=O)NCc2ccco2)CC2Cn3c(nc4cc(Cl)c(Cl)cc43)C21 (stereo not drawn)	-2%	2%	-12%	13*	-1%	2
CCCCSc1cnn(-c2ccccc2)c(=O)c1SCCCC	0%	-27%	12µM*	-3	12µM*	-1
COCCn1c(C)cc(C(=O)COc2ccc(N(C)S(=O)(=O)c3ccc(C)cc3)cc2)c1C	/	4%	9.3µM*	/	?	/
O=C1CS/C(=N/N=C/c2ccncc2)N1	1%	1%	?	-2	15µM*	-1
O=C(Nc1cccc(S(=O)(=O)N2CCOCC2)c1)c1cccc(S(=O)(=O)N2CCCCC2)c1	/	-3%	?	/	?	/
O=C(Nc1cccc(S(=O)(=O)N2CCCCC2)c1)c1cc(=O)[nH]c2ccccc12	/	2%	/	/	/	/
Cc1ccc(C)c(NC(=O)CN(C)C(=O)c2sccc2C)c1	/	8%	1%	/	2%	/
COc1ccccc1CNC(=O)CCNS(=O)(=O)c1ccc2c(c1)CC(C)N2C(C)=O (stereo not drawn)	-6%	-1%	7%	-3	?	18
Cc1nn(-c2ccccc2)c(=S)c2ccccc12	2%	16%	-6%	20*	32%	60*
C[C@H](O)[C@@H](C(=O)N1CCN(C(=O)OC(C)(C)C)CC1)n1cc(CCCCNC(=O)OC(C)(C)C)nn1	4%	0%	-2%	-2	9%	35
COc1ccc(NC(=O)C(NC(=O)OC(C)(C)C)C(C)OCc2ccccc2)cc1 (stereo not drawn)	5%	-4%	1%	3	1.7µM*	11
O=C(CSc1ccc([N+](=O)[O-])cc1)NCC1CCCCC1	/	-18%	4%	4	72%	24
Cc1cccc(Nc2nc(N)c([N+](=O)[O-])c(N3CCOCC3)n2)c1	-6%	8%	?	-3	?	17
COc1cc(NC(=O)Cc2ccc(F)cc2)cc(OC)c1OC	/	1%	-1%	5	13%	19
O=S(=O)(c1cc(-c2nc3ccccc3s2)ccc1Cl)N1CCOCC1	19%	2%	?	-2	-9%	-18
COCc1cc(C)nc(SCC(=O)N2CCC(C)CC2)c1C#N	0%	3%	?	5	/	-22
CC1CCc2c(sc3nc(CN4CCOCC4)nc(NS(=O)(=O)c4cccc([N+](=O)[O-])c4)c23)C1 (stereo not drawn)	17%	-36%	/	-2	13µM*	-4
COc1ccc(C(C(=O)NCC2CCCO2)N(C(=O)c2snc(C(N)=O)c2N)c2ccc(C)cc2)cc1OC (stereo not drawn)	1%	1%	10µM*	-8	13µM*	-4
Oc1ccc(N=Nc2ccc3c(c2)OCCO3)c2ncccc12	-50%	4%	?	48*	1µM*	95*
CCOc1ccc(/C(O)=C2/C(=O)C(=O)N(CCOCCO)C2c2ccccn2)cc1 (stereo not drawn)	5%	?	46%	39*	32%	57*
COc1ccccc1/C=C/C=N/Nc1cccc(C(=O)O)c1	-43%	-1%	247%	42*	i	132*
Cc1ccc(Cl)c(O)c1	/	/	19%	/	16%	/
